{
  "source": "PubChem BioAssay AID449762",
  "about": "(Southern Research Specialized Biocontainment Screening …, 2010)",
  "note": "Out of some 330,000 compounds screened, about 1,900 (0.58%) were called active. About 4% were inconclusive and are not listed. These entries were drawn from the full list. Results with a measured potency or affinity are listed apart. Values without a mark were called inactive. Rule as the data show it: inconclusive = inhibition above about 70% without an active follow-up result; inactive = below that.",
  "data": [
    {"assay": "M. tuberculosis growth inhibition, HTS (AID 449762);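 also: bacterial growth assessed after seven days of incubation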", "details": "M. tuberculosis H37Rv growth inhibition, 7H9 media; at 25 µM; active compounds read high", "units": {"inhibition": "%"}, "values": [
      {"smiles": "N#CC(C#N)=C1CCc2ccccc2N1", "inhibition": -3.11},
      {"smiles": "O=C(NCCO)/C(=C\\c1ccc([N+](=O)[O-])o1)NC(=O)c1ccccc1", "inhibition": 59},
      {"smiles": "CCCCOC(=O)/C(=C\\c1ccc([N+](=O)[O-])o1)NC(=O)c1ccccc1", "inhibition": -4.98},
      {"smiles": "COc1ccc(C2C(C(=O)Nc3ccccn3)=C(C)Nc3ncnn32)c(OC)c1", "note": "(configuration not stated)", "inhibition": -4.42},
      {"smiles": "COc1ccc(OC)c(-c2csc(NC(=O)CSc3ccccc3)n2)c1", "inhibition": -4.32},
      {"smiles": "COc1ccc(CC(=O)Nc2ccc(S(=O)(=O)Nc3onc(C)c3C)cc2)cc1OC", "inhibition": 5.55},
      {"smiles": "COc1ccc(NC(=O)COC(=O)CCCc2c[nH]c3ccccc23)cc1", "inhibition": 37.6},
      {"smiles": "COc1ccc(C2NN=C(c3c[nH]c4ccccc34)C2O)cc1", "note": "(configuration not stated)", "inhibition": 4.48},
      {"smiles": "O=C(COC(=O)c1ccc2c(c1)C(=O)N(CCc1ccccc1)C2=O)Nc1ccc(OC(F)F)cc1", "inhibition": -2.61},
      {"smiles": "CCC(CO)(C(=O)OC1C[N+]2(C)CCC1CC2)c1ccccc1", "note": "(configuration not stated)", "inhibition": -13.2},
      {"smiles": "CCOC(=O)N1CCN(Cc2ccc(O)c3ncccc23)CC1", "inhibition": 55.4},
      {"smiles": "OCCN1CCN(Cc2cc(Cl)c3cccnc3c2O)CC1", "inhibition": 6.31},
      {"smiles": "CC(=O)Nc1ccc(S(=O)(=O)NCCc2c[nH]c3ccc(C)cc23)cc1", "inhibition": 0.51},
      {"smiles": "COc1ccc(OCCCCN(C)Cc2ccccc2)cc1", "inhibition": 13.7},
      {"smiles": "COc1ccc(CNC(=O)[C@@H]2CC=C[C@@H]3CCN(Cc4ccc(Cl)c(Cl)c4)C(=O)[C@@H]32)cc1", "inhibition": 18.4},
      {"smiles": "O=C(NNC(=S)Nc1ccccc1)c1ccncc1", "inhibition": 7.24},
      {"smiles": "CCOc1ccc(C2c3[nH]c4ccccc4c3CCN2Cc2cccn2-c2ncccn2)cc1", "note": "(configuration not stated)", "inhibition": 67.7},
      {"smiles": "COc1cccc(C2c3[nH]c4ccccc4c3CCN2Cc2cccn2-c2ncccn2)c1", "note": "(configuration not stated)", "inhibition": 2.06},
      {"smiles": "Cc1ccc(CNC(=O)CSCc2cccc(F)c2)cc1", "inhibition": 12.3},
      {"smiles": "CNC(=S)N/N=C/c1c(C)nn(-c2ccc(F)cc2)c1Cl", "inhibition": 6.49},
      {"smiles": "CC1=C(C)CC(C(=O)Nc2nccs2)C(C(=O)O)C1", "note": "(configuration not stated)", "inhibition": -4.95},
      {"smiles": "S=c1nccc(-c2ccc3c(c2)CCO3)[nH]1", "inhibition": 3.97},
      {"smiles": "S=c1nccc(-c2ccc(Cl)cc2)[nH]1", "inhibition": 54.5},
      {"smiles": "COc1ccc(C2C(C#N)=C(N)Oc3cc(C)n(Cc4ccncc4)c(=O)c32)cc1", "note": "(configuration not stated)", "inhibition": -7.68},
      {"smiles": "O=C(CCn1cnc2ccccc2c1=O)Nc1ccc2c(c1)OCCO2", "inhibition": -3.32},
      {"smiles": "CCN(CC)c1ccc2c(Cl)cc(=O)oc2c1", "inhibition": 5.83},
      {"smiles": "CCN(CC)c1ccc2c(C)c(Cl)c(=O)oc2c1", "inhibition": -3.19}
    ]}
  ]
}
